Out of some 48,000 compounds screened, about 13,000 (27%) showed an effect of 50% or more. The list shows a part of the results.
What follows are compounds tested on Wolbachia pipientis (assay: Anti-Wolbachia Cell-Based Screen). Conditions: 5 µM.
Format: functional
Design: scale not given: in the data most compounds retested in dose-response had high values

First: CCc1ccc(CN2CCC3(CC2)C(=O)N(C)CCN3CC)cc1
Second: CCN1CCN(C)C(=O)C12CCN(Cc1csc(C)n1)CC2.O=C(O)C(F)(F)F
The “Percent Effect” value of the first is lower: -23.08% for the first, 113.1% for the second.

Going from Cc1nc(CN2CCC3(CC2)CC(=O)N(C)c2ccccc23)cs1.O=C(O)C(F)(F)F to Cc1nc(CN2CCC3(CC2)CCN(C(=O)c2cscn2)C3)cs1.O=C(O)C(F)(F)F, the “Percent Effect” value falls from -15.31% to -22.9%.

Compared with Cc1nc(Cn2c3c(ccc2=O)CCN(CC2CCC2)CC3)cs1.O=C(O)C(F)(F)F.O=C(O)C(F)(F)F, COCC1CC2(CCN(CC3CC3)CC2)CN1Cc1csc(C)n1.O=C(O)C(F)(F)F.O=C(O)C(F)(F)F (stereo not given) is higher in “Percent Effect” value: -14.62% for the first, 2.06% for the second.

Going from Cc1nc(CN2CCN(C)C(=O)C23CCN(CC2CCCC2)CC3)cs1 to Cc1nc(CN2CCC3(CC2)C(=O)N(C)CCN3C)cs1.O=C(O)C(F)(F)F.O=C(O)C(F)(F)F.O=C(O)C(F)(F)F, the “Percent Effect” value falls from 121.4% to 99.41%.

Compared with CC(NC(=O)c1cnccn1)c1nnc2ccccn12 (stereo not given), O=C(NCC1CC[C@@]2(CNCCOC2)O1)c1cnccn1 (stereo not given in full) is higher in “Percent Effect” value: -8.378% for the first, -4.727% for the second.

Compared with CN(CC1Cc2ccccc2CN1C)C(=O)CSc1nccn1C (stereo not given), COCCN(CC1CCCN(C2Cc3ccccc3C2)C1)C(=O)CO (stereo not given) is higher in “Percent Effect” value: -6.855% for the first, -6.477% for the second.

Going from CN(C)C(C(=O)Nc1nccs1)c1c(F)cccc1Cl (stereo not given) to CCC(CO)N(Cc1ccccn1)C(=O)c1ccc(F)c(F)c1 (stereo not given), the “Percent Effect” value falls from -1.745% to -4.122%.

First: CCCN1CCC(Nc2nc(CC)ns2)CC1
Second: CCCc1nnc(NC2CCN(CCO)CC2)o1
The “Percent Effect” value of the first is lower: -19.08% for the first, -14.34% for the second.

Compared with O=C(c1ccncc1)N1CCC2(CC1)CC(Oc1cccnc1)CO2 (stereo not given), O=C(c1ccncc1)N1CCC2(CC1)CCN(C(=O)c1cccnc1)C2 is higher in “Percent Effect” value: -1.534% for the first, 102.3% for the second.

Going from CN(Cc1cccnc1)C1CC2(CCN(C(=O)c3ccnnc3)CC2)C1 to O=C(c1ccnnc1)N1CCC2(CC1)CCN(C(=O)c1cccnc1)C2, the “Percent Effect” value rises from 9.482% to 96.42%.

Going from COC(=O)[C@H]1CN(C(C)=O)CCN1C(C)=O to CC(=O)N1CCN(C(=O)NCCCN(C)S(C)(=O)=O)CC1, the “Percent Effect” value falls from -4.652% to -13.58%.

Going from O=C1CCN(C(=O)C2(c3ccc(F)cc3)CCCCC2)CCN1 to O=C1CCCN1CC1CCCCN1C(=O)Nc1cccnc1 (stereo not given), the “Percent Effect” value rises from -15.47% to 2.863%.

Compared with CNS(=O)(=O)CCCNC(C)(C)c1nc(C)cs1, CCc1cnc(N)nc1NCCCn1nc(C)nc1C is higher in “Percent Effect” value: 1.727% for the first, 4.841% for the second.

First: CCOc1ccccc1C(CC(=O)O)NC(C)=O (stereo not given)
Second: CCOCC(O)CN1CCN(C(=O)c2ccccc2F)CC1 (stereo not given)
The “Percent Effect” value of the first is lower: 10.47% for the first, 82.64% for the second.

Compared with Cc1nsc(NC2CC(=O)N(C(C)(C)C)C2)n1 (stereo not given), Cc1nc(CCNC(=O)C2CC(=O)N(C(C)C)C2)sc1C (stereo not given) is lower in “Percent Effect” value: -3.11% for the first, -29.36% for the second.

First: COc1cc(-c2nc(N)n[nH]2)cc(OC)c1OC
Second: COc1cc(-c2n[nH]c(CN)n2)cc(OC)c1OC
The “Percent Effect” value of the first is higher: 107.9% for the first, 105.2% for the second.

Going from COc1cc(-c2n[nH]c(CCN)n2)cc(OC)c1OC to COc1cc(-c2n[nH]c(CO)n2)cc(OC)c1OC, the “Percent Effect” value falls from 136.2% to 101.2%.

Going from COc1cc(CNc2nncs2)cc(OC)c1OC to COc1cc(-c2cnnc(NCCSC)n2)cc(OC)c1OC, the “Percent Effect” value falls from -2.056% to -5.891%.

First: COc1cc(-c2n[nH]c(CC#N)n2)cc(OC)c1OC
Second: COc1cc(-c2cnnc(NCC3CC3)n2)cc(OC)c1OC
The “Percent Effect” value of the first is higher: 137.1% for the first, 22.6% for the second.

Compared with COc1cc(CNc2nc3c(c(=O)[nH]2)CCNC3)cc(OC)c1OC, COc1cc(-c2cccc3c2OC(CN)C3)cc(OC)c1OC (stereo not given) is higher in “Percent Effect” value: -8.828% for the first, 1.955% for the second.

First: COc1cc(CO)c(OC)c2c1OCO2
Second: COc1cc(CN)c(OC)c2c1OCO2.Cl
The “Percent Effect” value of the first is higher: 0.3319% for the first, -2.392% for the second.

First: COc1ccc(OC)c(-n2cnnc2CCN)c1
Second: COc1ccc(-c2ccccc2CCN)c(OC)c1OC
The “Percent Effect” value of the first is higher: 12.28% for the first, -10.47% for the second.

Going from CC(C)c1nccn1C1CCCN(C(=O)c2cccc3[nH]ncc23)C1 (stereo not given) to CCOCC(O)CN1CCN(C(=O)c2cccc3[nH]ncc23)CC1 (stereo not given), the “Percent Effect” value falls from -3.235% to -8.301%.

First: CN(CCNC(=O)Nc1ccncc1)C1CCCCC1
Second: CC(CO)(NC(=O)Nc1nnc(C2CC2)s1)C1CCCCC1 (stereo not given)
The “Percent Effect” value of the first is lower: -10.45% for the first, -9.055% for the second.

Going from COCCC(=O)NCCCOC1CCCc2ccccc21 (stereo not given) to CCOC(=O)CCNC(=O)N1CCCC(CNC(=O)c2cccs2)C1 (stereo not given), the “Percent Effect” value falls from 3.193% to -0.8406%.

Compared with CC(C)c1noc(C(C)N2CCN(Cc3nc4ccccc4[nH]3)CC2)n1 (stereo not given), CCOCC(O)CN1CCN(C(=O)c2ccccc2Cl)CC1 (stereo not given) is higher in “Percent Effect” value: -18.96% for the first, -0.07038% for the second.

Compared with CCN(C(=O)CN1CCCC1Cc1ccccc1)c1ccccc1 (stereo not given), CN(Cc1cc(=O)c(O)co1)C1CCCN(c2ccccc2)C1 (stereo not given) is lower in “Percent Effect” value: 22.38% for the first, -2.476% for the second.

Going from CNS(=O)(=O)c1ccc(CNC(=O)NCC2CCOC2)cc1 (stereo not given) to Cc1cc2n(n1)CC(CNCCNC(=O)c1ccc(F)cc1)CN2 (stereo not given), the “Percent Effect” value falls from 7.061% to -2.749%.

Going from Cn1cc(CN2CC[C@H]3C[C@@H](c4nc(C5CC5)cs4)O[C@@H]3C2)cn1 to Cn1cc(CN2CC[C@H]3C[C@H](c4nc(C5CC5)cs4)O[C@@H]3C2)cn1, the “Percent Effect” value rises from -0.3412% to 15.37%.

Compared with Cc1csc([C@@H]2C[C@H]3CN(c4ncc(F)cn4)C[C@H]3O2)n1.O=C(O)C(F)(F)F, Fc1cnc(N2C[C@@H]3C[C@@H](c4nc(C5CC5)cs4)O[C@@H]3C2)nc1.O=C(O)C(F)(F)F is lower in “Percent Effect” value: 98.65% for the first, 94.12% for the second.

Compared with Cc1cnc(C(=O)N2CC[C@H]3C[C@@H](c4nc(C)cs4)O[C@@H]3C2)cn1, CCN(C)c1ncnc2c1CCN(C(=O)c1ccc(C)o1)CC2 is higher in “Percent Effect” value: -16.87% for the first, 16.8% for the second.

First: Cc1nc(CN2C[C@@H]3CN(c4ncc(F)cn4)C[C@@H]3C2=O)cs1.O=C(O)C(F)(F)F
Second: Cc1cccc(N2CCc3ncnc(C4CC4)c3CC2)n1.O=C(O)C(F)(F)F
The “Percent Effect” value of the first is lower: -12.56% for the first, -0.7923% for the second.

First: Cc1cccc(N2CCN(c3ccn4c(=O)[nH]nc4n3)CC2)c1C
Second: Cc1ccccc1S(=O)(=O)N1CCc2c(ncnc2N(C)C)C1
The “Percent Effect” value of the first is lower: -10.93% for the first, -0.5839% for the second.

Compared with Cc1ccc2c(c1C)OCC2NCc1cccc(C#N)c1 (stereo not given), Cc1cccc(C)c1NCc1noc(C2CC2)n1 is lower in “Percent Effect” value: -16% for the first, -19.13% for the second.

Compared with CC(C(=O)N1CCCC1)S(=O)(=O)Cc1nc(C(C)(C)C)no1 (stereo not given), CS(=O)(=O)N1CCC(c2nnc3ccc(C(=O)N4CCCC4)cn23)C1 (stereo not given) is lower in “Percent Effect” value: 0.9098% for the first, -3.487% for the second.

Compared with CCCc1nnc(NCCc2noc(C3CCC3)n2)o1, CCCc1nnc(NCCc2noc(C3CC3)n2)o1 is higher in “Percent Effect” value: 108% for the first, 133.3% for the second.

Compared with CCCc1nnc(NC2CCN(C3CCOCC3)CC2)o1, CCCc1nnc(NC2CCN(C3CCCC3)CC2)o1 is lower in “Percent Effect” value: -6.121% for the first, -6.832% for the second.

Compared with c1ccc(-c2n[nH]c(CCNc3nnc(C4CCC4)o3)n2)cc1, c1ccc(-c2nc(CCNc3nnc(C4CCC4)o3)no2)cc1 is lower in “Percent Effect” value: -23.29% for the first, -25.81% for the second.

Going from CCCc1nnc(NCCc2noc(C3CCCC3)n2)o1 to Cc1nc(CN(C)C2CCN(CC3CCCC3)C2)no1 (stereo not given), the “Percent Effect” value falls from 110.1% to 93.14%.

Going from COCC(C)NCc1nc(-c2ccc(C)cc2)c(-c2ccccn2)[nH]1 (stereo not given) to c1ccc(N2CCC(NCc3cccc4cn[nH]c34)C2)cc1 (stereo not given), the “Percent Effect” value falls from 22.14% to 2.833%.

Compared with CCOCC(O)CN1CCN(C(=O)c2cc(C)ccc2OC)CC1 (stereo not given), CCOCC(O)CN1CCN(C(=O)c2cc(C)ccc2F)CC1 (stereo not given) is higher in “Percent Effect” value: 91.25% for the first, 114.4% for the second.

Going from CCOCC(O)CN1CCN(C(=O)CC(C)C)CC1 (stereo not given) to CCOCC(O)CN1CCN(C(=O)C2CC2)CC1 (stereo not given), the “Percent Effect” value rises from -1.349% to 3.304%.

First: CCOCC(O)CN1CCN(C(=O)c2cc(F)ccc2C)CC1 (stereo not given)
Second: CCOCC(O)CN1CCN(C(=O)c2cc(Cl)ccc2F)CC1 (stereo not given)
The “Percent Effect” value of the first is lower: -5.879% for the first, 107.8% for the second.

Going from CCOCC(O)CN1CCN(C(=O)c2cccnc2OC)CC1 (stereo not given) to CCOCC(O)CN1CCN(C(=O)c2ccc(OC)cc2F)CC1 (stereo not given), the “Percent Effect” value rises from -8.967% to 5.863%.

Compared with COc1ccccc1[C@@H]1CN(Cc2ccc3nsnc3c2)C[C@H]1C(=O)O, Cc1nc(CN(C)C2CCCN(c3ccccc3)C2)no1 (stereo not given) is higher in “Percent Effect” value: -7.505% for the first, 85.51% for the second.

First: Cc1ncnc2c1CCN(c1cc(C(F)(F)F)ncn1)CC2
Second: Cc1ncnc2c1CCN(c1ccccn1)CC2.O=C(O)C(F)(F)F
The “Percent Effect” value of the first is lower: -23.9% for the first, -1.048% for the second.

First: c1ccc(N2CCc3ncnc(C4CC4)c3CC2)nc1
Second: Cc1ccc(N2CCc3ncnc(C4CC4)c3CC2)nn1
The “Percent Effect” value of the first is lower: -3.177% for the first, 109.7% for the second.

Compared with Cc1ccc(N2CCCC(N(C)c3ncnc4c3CCC4)C2)nn1 (stereo not given), Cc1ccc(N2CCc3ncnc(N(C)C)c3CC2)nn1 is higher in “Percent Effect” value: 40.92% for the first, 103.7% for the second.

Compared with Cc1ccc(N2CCc3ncnc(C)c3CC2)nn1, CCN(C)c1ncnc2c1CCN(c1ccc(C)nn1)CC2 is lower in “Percent Effect” value: 98.11% for the first, 88.89% for the second.

First: CCN(CC)c1ncnc2c1CCN(CC1CCOCC1)CC2.O=C(O)C(F)(F)F
Second: CCN(CC)c1ncnc2c1CCN(c1ccc(C)nn1)CC2
The “Percent Effect” value of the first is lower: -1.394% for the first, 109.1% for the second.

Compared with CCN(C)c1ncnc2c1CCN(Cc1ccoc1)CC2, CN(C)c1ncnc2c1CCN(c1ccccc1)CC2 is higher in “Percent Effect” value: 5.87% for the first, 9.479% for the second.

Compared with CN(c1nc(Cn2cc(Br)ccc2=O)cs1)C1CC1, Cc1cc(CN(C)C2CCCN(Cc3noc(C)n3)C2)on1 (stereo not given) is higher in “Percent Effect” value: -13.88% for the first, 4.561% for the second.

Going from CC(CCN1CCOCC1)NC(=O)c1cccc(C(F)(F)F)c1F (stereo not given) to Cc1nc(CN(C)C2CCN(CC3CCOCC3)C2)no1 (stereo not given), the “Percent Effect” value rises from -6.149% to 108.1%.

Going from COc1ccc(N2CCC(C(=O)/N=c3/[nH]ccs3)CC2)nn1 to Cc1nc(CN(C)C2CCN(CC3CCC3)C2)no1 (stereo not given), the “Percent Effect” value rises from 7.434% to 98.61%.

First: Cc1nc(CN(C)C2CCN(CC3CCCCC3)C2)no1 (stereo not given)
Second: Cc1nc(CN(C)C2CCN(CC(=O)N(C)CCC#N)C2)no1 (stereo not given)
The “Percent Effect” value of the first is higher: 12.52% for the first, -8.122% for the second.
